# Laboratory results: PubChem BioAssay AID652042 (Broad Institute, 2013)
# Screen size: about 1,100 compounds; about 350 (32%) were called active. How the calls were made is not given here. These entries were drawn from the full list. A call without a number means that no potency is given here. Potency and affinity values are given separately.
# Test: CEM21 lymphoblast cell cytotoxicity, dose response, cytotoxicity control for viral fusion inhibitor project, CellTiter-Glo luminescence, cherry-picked (AID 652042)
# Conditions: CEM21 cells viability, CellTiter-Glo ATP luminescence, 24 h; series mostly up to 35 µM
row,SMILES,"activity change, negative = cytotoxicity"
1,S=c1[nH]cc(-c2ccccc2)n1-c1cccc(Cl)c1,inactive
2,CCOc1ccc(NC2c3ccccc3C(=O)N2Cc2ccco2)cc1 (configuration not stated),inactive
3,CC1CN(S(=O)(=O)c2cc(C(=O)NCCC3=CCCCC3)ccc2Cl)CC(C)O1 (configuration not stated),-1.11% [at 8 µM] (inactive)
4,COc1ccc(Cl)cc1NC(=O)Nc1cnccn1,inactive
5,COc1ccc(OCC(=O)Nc2cc(-c3nn(C)c(=O)c4ccccc34)ccc2OC)cc1,inactive
6,COC(=O)[C@@]1(Cc2ccccc2)[C@H]2C(=O)N(Cc3ccccc3)C(=O)[C@H]2[C@H]2CN=C(SCc3ccc(C#N)cc3)N21,inactive
7,O=C(CN1C(=O)c2ccccc2S1(=O)=O)c1ccc2c(c1)OCCCO2,inactive
8,CCc1ccc(-c2nc(CN3CCC(C(=O)NCCc4ccc(OC)c(OC)c4)CC3)c(C)o2)cc1,inactive
9,Cc1oc(-c2ccccc2F)nc1CN1CCC(C(=O)NCCC2=CCCCC2)CC1,inactive
10,CN1CC(c2ccccc2)C2(COc3ccccc3C2=O)C12C(=O)Nc1ccccc12 (configuration not stated),inactive
11,COc1ccccc1S(=O)(=O)n1cc(Cc2ccccc2)c(N)n1,inactive
12,CCOC(=O)c1c(CSc2ccccc2)oc2cc(Br)c(O)c(CN(C)C)c12,inactive
13,CC(=O)C1=C(C)NC(=S)NC1c1ccccc1 (configuration not stated),inactive
14,c1ccc2c(c1)ncn2CCCCOc1ccc2c(c1)CCC2,1.14% [at 8 µM] (inactive)
15,CC1CCN(C(=O)c2ncn3c2C(=O)NC[C@@H]3C)CC1,inactive
16,C[C@H]1CNC(=O)c2c(C(=O)N3CCN(c4ccccc4)CC3)ncn21,inactive
17,Cn1c(CN2CCCCC2)nc2cc(NC(=O)c3ccc(Cl)cc3)ccc21,inactive
18,Cc1ccc(NS(=O)(=O)c2cc(C(=O)N(C)C3CCN(C)CC3)ccc2Cl)cc1Cl,inactive
19,COc1ccc2[nH]c(=O)c(CN(Cc3nnnn3Cc3ccccc3)CC3CCCO3)cc2c1 (configuration not stated),inactive
20,COc1ccc(OCC(=O)Nc2ccccc2N2CCCCC2)cc1,inactive
21,CCC(C)(C)NC(=O)C(c1ccccc1F)N(Cc1ccco1)C(=O)c1csnn1 (configuration not stated),inactive
22,CO[C@@H]1CN(C)C(=O)c2cc(NC(=O)Nc3ccc(Cl)cc3)ccc2OC[C@H](C)N(C)C[C@H]1C,inactive
23,CC[C@@]1(C(=O)OC)N[C@H](CN(C)C(=O)Nc2ccc(F)cc2)[C@@H]2C(=O)N(Cc3ccccc3)C(=O)[C@@H]21,inactive
24,Cc1nc2sc(C(c3ccco3)N3CCC(Cc4ccccc4)CC3)c(O)n2n1 (configuration not stated),inactive
25,CN(C)C(=O)C[C@@H]1C[C@H]2c3cc(NS(=O)(=O)c4ccc(F)cc4)ccc3O[C@H]2[C@H](CO)O1,inactive

row,SMILES,"activity change, negative = cytotoxicity"
1,O=C(CN1CCN(Cc2ccc(Cl)cc2)C1=O)NCCCN1CCN(c2ccc(F)cc2)CC1,inactive
2,Clc1ccc(-c2csc3ncnc(NCCN4CCOCC4)c23)cc1,inactive
3,CC(C)CN(C(=O)c1ccc(S(=O)(=O)N2CCCCC2)cc1)C1CCS(=O)(=O)C1 (configuration not stated),inactive
4,CC[C@@]12C(=O)N(c3ccc(C)cc3)C(=O)N1[C@H](c1ccc(Br)cc1)[C@@H]1C(=O)N(C(C)(C)C)C(=O)[C@@H]12,inactive
5,O=c1[nH]c(=O)n([C@H]2C[C@H](O)[C@@H](CO)O2)cc1F,inactive
6,CCOc1ccc(C(=O)C2CCN(CC(=O)Nc3ccccc3N3CCOCC3)CC2)cc1,inactive
7,COc1ccc(C(O)(C2CCCCC2)C(CN2CCOCC2)c2ccccc2)cc1 (configuration not stated),inactive
8,CCOc1ccc(OCc2cccc(C(=O)N3CCOCC3)c2)cc1,inactive
9,CC(C)(COC(=O)C(c1ccccc1)c1ccccc1)CN1CCOCC1,inactive
10,CCCNC(=O)c1ccccc1NC(=O)c1ccccc1N(C)S(=O)(=O)c1ccccc1,inactive
11,Cc1[nH]nc2ncc(C(=O)c3ccccc3O)cc12,inactive
12,O=C(CCC(=O)N1CCN(S(=O)(=O)c2ccc3ccccc3c2)CC1)Nc1cc(Cl)cc(Cl)c1,inactive
13,CCN1CCN(S(=O)(=O)c2ccc(Cl)c(C(=O)Nc3ccccc3N3CCCC3)c2)CC1,inactive
14,CCCCCCc1nc2ccccc2c(=O)n1NC(=O)c1c(O)c2c(n(CC(C)C)c1=O)CCCC2,inactive
15,CC[C@@]12C(=O)N(c3cccc(Br)c3)C(=O)N1[C@H](c1ccc(OC)cc1)[C@@H]1C(=O)N(C(C)(C)C)C(=O)[C@@H]12,inactive
16,CN(Cc1ccc(Cl)cc1Cl)C(=O)c1cccc(S(=O)(=O)N2CCN(c3ccccc3)CC2)c1,inactive
17,Cc1ccc(C)c(-n2cc(CNCCCn3cccn3)c(-c3ccccc3)n2)c1,inactive
18,O=C1NCCN(Cc2cccc(Oc3ccccc3)c2)C1CC(=O)N1CCCCC1 (configuration not stated),inactive
19,Cc1cc(Cl)c(S(=O)(=O)N2CCSCC2)cc1OCC(=O)NC1CCCCC1,inactive
20,Cc1cc(Cl)c(S(=O)(=O)N2CCCC2)cc1OCC(=O)NC1CCCCC1,inactive
21,CN(C)CCn1c(=O)n(-c2cccc(Cl)c2)c(=O)c2c3c(sc21)CCCCC3,inactive
22,CCC(C)NS(=O)(=O)c1ccc(S(=O)(=O)N2CCCC3(CCCCC3)C2)cc1 (configuration not stated),inactive
23,O=C(COC(=O)c1ncc(Cl)c(Cl)c1Cl)NCc1cccs1,inactive
24,Cc1nc2ccccc2c2c1CC(C(C)(Cl)Br)O2 (configuration not stated),inactive
25,COc1cc2oc(=O)cc(-c3ccc(-c4ccc(CO)cc4)cc3)c2c(OC)c1OC,inactive

row,SMILES,"activity change, negative = cytotoxicity"
1,COc1ccccc1N/C(N)=N/c1nc(CSc2ccc(C)cc2)cc(=O)[nH]1,inactive
2,C=CCN=C1NN=C(c2cc(C)n(CCOC)c2C)CS1,inactive
3,CN1C(=O)c2cc(NS(=O)(=O)c3ccccc3F)ccc2OC[C@@H]2O[C@H](CC(=O)NC3Cc4ccccc4C3)CC[C@@H]21,inactive
4,Cn1c(C(=O)NCCCN2CCN(c3ccccc3F)CC2)cc2c(=O)[nH]c3ccccc3c21,inactive
5,Cc1cccc(/C=N\Nc2cn[nH]c(=O)c2Cl)c1,inactive
6,COC(=O)[C@]1(C)N[C@H](CN(C)C(=O)Nc2ccc(Cl)cc2)[C@@H]2C(=O)N(Cc3ccccc3)C(=O)[C@@H]21,inactive
7,COc1ccc2[nH]c(=O)c(CN(Cc3cccs3)Cc3nnnn3Cc3ccccc3)cc2c1,inactive
8,COCCn1nnnc1CN(CCc1ccccc1)Cc1cc2cc(OC)ccc2[nH]c1=O,inactive
9,Cc1cc(NC(=O)CCC(=O)N(C2CC2)C2(C(=O)NC3CCCC3)CCC(C)CC2)no1 (configuration not stated),inactive
10,CCOC(=O)CN1CCCc2nc(C)c(C)cc21,inactive
11,Cn1c(SCc2nc(-c3ccc(Cl)cc3)no2)nnc1-c1cccs1,inactive
12,CCNc1ncnc2c1cnn2C1CCCO1 (configuration not stated),inactive
13,COc1cc(OC)cc(C(=O)N[C@H](C(=O)NCCc2c[nH]c3ccccc23)C(C)C)c1,inactive
14,COc1cc(CNCc2ccc(OC)c3ccccc23)cc(OC)c1OC,inactive
15,N#Cc1c(NCc2ccccc2)ccnc1NCc1cccnc1,inactive
16,Cc1nc2ccccc2nc(C)c1=NOCc1cccc(Cl)c1,inactive
17,COc1ccc(-c2nn(C)c(=O)c3ccccc23)cc1NC(=O)Cn1nc(C)c2ccccc2c1=O,inactive
18,Cc1ccc(C(=O)Nc2cnc3ccccc3c2)cc1,inactive
19,COc1ccc(-c2c(C)nn3c(C(F)(F)F)cc(C)nc23)cc1,inactive
20,C=CCNc1nc2c(c(=O)n(C)c(=O)n2C)n1CCCCCC,inactive
21,O=C(CNC(=O)c1cccc(-n2cccc2)c1)Nc1ccccc1Br,inactive
22,CC[C@@]12C(=O)N(c3ccc(OC)cc3)C(=O)N1[C@H](c1ccc(Cl)cc1)[C@@H]1C(=O)N(C3CCCCC3)C(=O)[C@@H]12,inactive
23,Cn1c(-c2ccc(Cl)cc2)ccc(C#N)c1=O,inactive
24,O=S(=O)(NC1CC1)c1ccc(S(=O)(=O)N2CCCc3ccccc32)cc1,inactive
25,Cc1ccc(OCCCCNC(C)c2ccccc2)c(C)c1 (configuration not stated),1.82% [at 8 µM] (inactive)

row,SMILES,"activity change, negative = cytotoxicity"
1,CC(C)OP(=O)(Nc1cccc2ccccc12)OC(C)C,inactive
2,O=C(c1ccccc1F)N1CCN(Cc2cccc(Cl)c2)CC1,inactive
3,COc1ccccc1CN(C)C(=O)CN1CCN(C(=O)c2cccs2)CC1,inactive
4,O=C(CCCC(=O)N(c1ccc2c(c1)OCCO2)C(C(=O)NC1CCCCC1)c1ccc(F)cc1)Nc1ccccn1 (configuration not stated),inactive
5,Nc1ccn(C2OC(COC(=O)C34CC5CC(CC(C5)C3)C4)C(O)C2O)c(=O)n1 (configuration not stated),inactive
6,Nc1ccn([C@@H]2O[C@H](C(=O)NCc3ccc4c(c3)OCO4)[C@@H](O)[C@H]2O)c(=O)n1,inactive
7,C[C@@]12CC(=O)NC1N(C(=O)c1cccc(C(F)(F)F)c1)C(c1ccccc1O)C2 (some centres not stated),inactive
8,COc1ccc(NS(=O)(=O)c2cccc(C(=O)NNC(=O)CNC(=O)c3ccc(C)cc3)c2)cc1,inactive
9,COc1ccc(CC(=O)Nc2cccc(S(=O)(=O)N3CCCCCC3)c2)cc1OC,inactive
10,CC1CCCC(C)N1CCCNC(=O)c1nn(C)c2c1CSc1ccccc1-2 (configuration not stated),inactive
11,Cc1cc(N2CCN(c3nc4ccccc4s3)CC2)n2ncnc2n1,inactive
12,Cc1cccc(C)c1NC(=O)CCCSc1nnc(-c2ccc(Cl)cc2)n1-c1ccccc1,inactive
13,O=C(NCc1ccco1)c1ccc(Cn2c(=O)c3ccccc3n(Cc3cccc(Cl)c3)c2=O)cc1,inactive
14,Cc1cc(C(=O)N2CCC(C(=O)O)CC2)c(C(F)(F)F)o1,inactive
15,COc1ccc(-c2cn[nH]c2N)c(OC)c1,inactive
16,O=C(Nc1cccc(C(F)(F)F)c1)c1ccc(Cn2cc(Br)cn2)o1,inactive
17,O=C(Nc1ccc(Cl)cc1)Nc1cccc(C(=O)O)c1,inactive
18,CCN(C1CCCCC1)S(=O)(=O)c1ccc(S(=O)(=O)N(CC(=O)Nc2ccccc2)C2CC2)cc1,inactive
19,Cc1cc(Nc2cccc(C(F)(F)F)c2)cc(=O)n1-c1cccc(C(F)(F)F)c1,inactive
20,CCN(C[C@H]1N[C@@](CC)(C(=O)OC)[C@H]2C(=O)N(Cc3ccccc3)C(=O)[C@@H]12)S(=O)(=O)c1ccc(C(F)(F)F)cc1,inactive
21,CCCCS(=O)(=O)N1CCN(C(=O)C(=O)c2cccc(C(F)(F)F)c2)CC1,inactive
22,CCN(CC)S(=O)(=O)c1cccc(S(=O)(=O)c2cccc(S(=O)(=O)N(CC)CC)c2)c1,inactive
